Screening results (PubChem BioAssay)
CYP2C19 act – activators of human cytochrome P450 2C19; recombinant CYP2C19, luciferin-H EGE luminescence; active compounds read high; 0 = fully inhibited enzyme, 1 = untreated enzyme; activation factor at 5 µM; 96,000 tested, under 10 active; AID 1025;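 active = activation factor of at least 2 at 5 µM in the primary screen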
CYP2C19 inhib – blocks human cytochrome P450 2C19; CYP2C19 Supersomes, luciferin-H EGE luminescence, 30 min; 96,000 compounds, 21% hits; inhibition, % at 5 µM;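 active = CYP2C19 inhibition above a set limit at 5 µM in the primary screen, cut at about 50% in these data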
CYP2C9 inh – human CYP2C9 inhibition; P11712; CYP2C9 Supersomes, luciferin-H conversion, luminescence; inhibition, % at 5 µM; 96,000 compounds, 20% hits; AID 777;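 active = blocking of liver enzyme CYP2C9 beyond about 50% at 5 µM, limit read from the data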
Target sequence (P11712 whole entry, looked up): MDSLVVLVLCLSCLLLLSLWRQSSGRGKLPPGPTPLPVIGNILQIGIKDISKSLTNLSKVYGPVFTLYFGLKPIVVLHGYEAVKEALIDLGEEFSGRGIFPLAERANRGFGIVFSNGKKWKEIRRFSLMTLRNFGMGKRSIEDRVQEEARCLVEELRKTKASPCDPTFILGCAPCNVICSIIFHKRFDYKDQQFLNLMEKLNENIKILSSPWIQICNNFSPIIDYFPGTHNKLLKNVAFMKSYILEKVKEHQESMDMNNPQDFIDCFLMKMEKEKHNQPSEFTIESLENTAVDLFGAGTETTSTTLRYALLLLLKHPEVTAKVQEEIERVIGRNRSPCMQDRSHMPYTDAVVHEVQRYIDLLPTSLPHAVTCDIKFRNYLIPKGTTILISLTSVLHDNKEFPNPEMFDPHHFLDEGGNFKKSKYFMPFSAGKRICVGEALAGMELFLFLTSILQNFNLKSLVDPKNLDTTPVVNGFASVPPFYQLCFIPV
CYP2C9 activ – activators of human CYP2C9; P11712; recombinant CYP2C9, luciferin-H conversion, luminescence; active compounds read high; factor 1 = untreated enzyme, 0 = blocked; activation factor at 5 µM; 96,000 compounds, 1.4% hits;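 active = activation factor of 2 or more for CYP2C9 at a 5 µM dose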
Hits are given with their value; i = inactive. A selection: hits, their analogues and other compounds. The true share with any hit is near 31%.

SMILES	CYP2C19 act	CYP2C19 inhib	CYP2C9 inh	CYP2C9 activ
COc1ccc2[nH]c(=O)c(CN(Cc3ccccc3OC)Cc3nnnn3CC3CCCO3)cc2c1 (stereo not drawn)	i	69.9	i	i
CCC(=O)N1CCCc2cc(S(=O)(=O)NCc3cccs3)ccc21	i	i	i	i
CN(CC(=O)N1CCc2ccccc21)S(=O)(=O)c1cccs1	i	89.1	i	3
COc1ccc(CCNC(=O)C2CCN(S(=O)(=O)N3CCCCC3)CC2)cc1OC	i	i	i	i
N#Cc1c(N)nc2c(c1-c1ccccc1)CCCC2	i	i	i	i
Cc1cc(C)n(-c2ccc(C(=O)OCC(=O)Nc3ccc(Cl)c(S(=O)(=O)N(C)C)c3)cc2)n1	i	83	i	i
O=C(CCS(=O)(=O)c1ccc(Br)s1)NC1CCCC1	i	i	i	i
CCCCSC1=C(C#N)C(c2ccccc2C)C(C(=O)OCC)C(=O)N1 (stereo not drawn)	i	61	66	i
Cn1cc(C(=O)c2ccc(F)cc2)cc1-c1nc2ccccc2n1C	i	i	i	i
CCc1nnc(NC(=O)CSc2nnc(-c3ccco3)n2CC)s1	i	i	65	i
COc1ccccc1C(=O)Nc1ccc(S(=O)(=O)N2CCCC2)cc1	i	i	i	i
CC1=C(C(=O)Nc2ccccc2)C2(CCCCC2)C(C#N)=C(S)N1	i	68.3	83.6	i
CCCc1nnc(SCc2ccc(OCC)cc2)n1N	i	i	i	i
Cc1cc(C(=O)NCCCn2ccnc2)cs1	i	88	66	i
COc1ccc(OC)c(N(CC(=O)Nc2cccnc2)S(=O)(=O)c2ccccc2)c1	i	98	98	i
FC(F)(F)c1cccc(NC(=S)NCc2ccccc2)c1	i	63	i	i
COc1ccc(NC(=O)CSc2nc(-c3ccncc3)nn2CC(=O)N2CCCC2)cc1	i	92	83	i
O=C(NCC(=O)N(Cc1cccs1)C(C(=O)NC1CCCC1)c1ccncc1)c1ccco1 (stereo not drawn)	i	61	72	i
Cc1noc(C)c1S(=O)(=O)N1CCN(c2ccccc2)CC1	i	80.4	69.4	i
COCC(C)NS(=O)(=O)c1ccc(NC(=O)C(Cc2ccccc2)NC(N)=O)cc1 (stereo not drawn)	i	i	i	i
CCCN(CCC)C1CC(=O)N(Cc2ccccc2)C1=O (stereo not drawn)	i	85.0	i	i
CCC1CCCCN1C(=O)C1CC(c2cc(Cl)c(OC)cc2OC)=NO1 (stereo not drawn)	i	71.6	i	i
Cc1ccc(CNC(=O)C2CCN(S(=O)(=O)N3CCOCC3)CC2)cc1	i	i	i	i
O=C(O)c1ccccc1OCCOc1ccccc1C(=O)O	i	i	i	i
O=C(Nc1ccc(Cl)c(-c2nc3ccccc3[nH]2)c1)c1cccnc1	i	59.8	83.3	i
SMILES	CYP2C19 act	CYP2C19 inhib	CYP2C9 inh	CYP2C9 activ
O=C(COC(=O)c1ccccc1NC(=O)c1ccco1)NCC1CCCCC1	i	79	95	i
CCn1c2c(c3cc(Cl)ccc31)CCCC2=O	i	i	i	i
CCNc1nc(NCC)nc(SCCOC(=O)COc2ccc(Cl)cc2Cl)n1	i	i	i	i
O=C(Oc1cc(-c2ccccc2)no1)c1cccc(C(F)(F)F)c1	i	i	i	i
CC(=O)N1C(=O)C2(C(C#N)=C(N)Oc3cc(C)oc(=O)c32)c2ccccc21 (stereo not drawn)	i	i	88.5	i
COc1cc(C(=O)Nc2ccc(N(C)C)cc2)cc(OC)c1OC	i	70.1	i	i
CCc1cc2c(=O)nc3n(c2s1)Cc1ccccc1/C3=C(/O)c1ccccc1Cl	i	i	i	i
COC(=O)Nc1ccc2ncn(C)c(=O)c2c1	i	i	i	i
CCCCCCN1C(=O)C(O)=C(C(C)=O)C1c1ccc(Cl)cc1 (stereo not drawn)	i	i	75.3	i
Cc1noc(C)c1CSc1nc2ccccc2n1CCc1ccccc1	i	63	62	i
Cc1cccc(NC(=O)CSc2nnc([C@@H](N)Cc3ccccc3)o2)c1C	i	70	i	i
CCc1ccccc1N1CCN(S(=O)(=O)c2ccc(F)c(C)c2)CC1	i	89.9	90.1	i
C(=C\CSc1nnnn1-c1ccccc1)/CSc1nnnn1-c1ccccc1	i	i	i	i
C/C(=N\NC(=O)CC1N=C(Cc2ccccc2)NNC1=O)c1ccc(Cl)cc1Cl (stereo not drawn)	i	i	i	i
CC(=O)NS(=O)(=O)c1cccnc1Nc1ccc(Cl)cc1	i	i	84.9	i
N#Cc1nc(Cc2ccccc2)oc1NCCCn1ccnc1	i	92	77	i
